Records with an inconclusive call do not appear. Entries that show only a call come without a potency. A number with no mark means an inactive call. Activity calls are given as the source filed them. Calls follow the shape of the dose curve; as a rule, active = well fitted curve in the direction sought with a large enough effect; inconclusive = small, poorly fitted or top-dose-only effect, or another doubt; inactive = no such curve, though single readings can be large; an effect the other way counts as inactive or inconclusive.
Experiments:
[1] = molecular target: Aldehyde dehydrogenase, mitochondrial (Homo sapiens) (UniProt P05091); experiment: qHTS for Inhibitors of the Aldehyde Dehydrogenase Family (ALDH2) Primary screen (AID 2061308); also: nearly all actives have a fitted effect of over 55% in size
[2] = molecular target: Retinaldehyde dehydrogenase 3 (Homo sapiens) (UniProt P47895); experiment: qHTS for Inhibitors of the Aldehyde Dehydrogenase Family (ALDH1A3) Primary screen (AID 2061315)

| Structure (SMILES) | Potency [1] | Potency [2] | activity change, negative = inhibition [1] | activity change, negative = inhibition [2] |
| --- | --- | --- | --- | --- |
| Cc1cc2c(s1)c(C#N)c(C(=O)NCc1ccccc1F)n2C | inactive | inactive |  |  |
| C=CCNc1oc(-c2cccc(Br)c2)nc1C#N | inactive | inactive |  |  |
| COc1ccc(-c2csc3ncnc(Sc4nnnn4C)c23)cc1 | inactive | inactive |  |  |
| CNc1nc(-c2cccc3ccccc23)ccc1C#N | inactive | inactive |  |  |
| COc1cccc(C2c3c(ncn(-c4cccc(Cl)c4)c3=N)Oc3ccc4ccccc4c32)c1 (centres undefined) | inactive | inactive |  |  |
| O=S(=O)(NC1CCN(S(=O)(=O)c2ccc3c(c2)OCCO3)C1)c1c(F)cccc1F (centres undefined) | inactive | inactive |  |  |
| N#Cc1c(-c2ccc(OCCOCCOCCN)cc2)no[n+]1[O-] | inactive | inactive |  |  |
| O=C(Nc1ccc(S(=O)(=O)Nc2nccs2)cc1)c1ccc2ccccc2c1 | inactive | inactive |  |  |
| CCCn1c(-c2ccc(F)cc2)nc2c(N3CCCN(Cc4ccccc4)CC3)nc(C)nc21 | inactive | inactive |  |  |
| O=S(=O)(c1ccccc1)N1CCN(c2nc(C3CC3)nc3ccccc23)CC1 | inactive | inactive |  |  |
| Cc1cc(C)n2ncc(C(=O)Nc3ccc(C)c(C)c3)c2n1 | inactive | inactive |  |  |
| CS(=O)(=O)c1ccccc1-c1csc(N2CCC(C(N)=O)CC2)n1 | inactive | inactive |  |  |
| O=C(Nc1ccc(S(=O)(=O)Nc2nccs2)cc1)C1CCC2(CC1)CC2 | inactive | inactive |  |  |
| CN1CCN(c2ccc(Nc3nc(-c4ccncc4)nc4ccccc34)cc2F)CC1 | inactive | inactive |  |  |
| O=C(N[C@H]1CCCc2c1cnn2-c1ccc(F)cc1F)c1ccccn1 | inactive | inactive |  |  |
| Cc1ccc(S(=O)(=O)Nc2cc(C)ccc2C(=O)Nc2nc(-c3ccccc3)cs2)cc1 | inactive | inactive |  |  |
| COc1cc(F)c(S(=O)(=O)N2CCCN(S(=O)(=O)c3ccc(NC(C)=O)cc3)CC2)c(F)c1 | inactive | inactive |  |  |
| C=C1C(=O)O[C@@H]2C[C@H](C)[C@@H]3CC(=O)C(C)=C3C[C@H]12 | inactive | inactive |  |  |
| S=C(Nc1ccc(Cl)c(Cl)c1)Nc1nnc(-c2ccncc2)o1 | inactive | inactive |  |  |
| CCOc1ccc(CCNC(=O)c2cc3sccc3n2CCc2ccccc2)cc1OCC | inactive | inactive |  |  |
| Cc1noc(C)c1-c1ccc2ncnc(NCc3ccc(F)c(F)c3)c2c1 | inactive | inactive |  |  |
| Nc1nc(Nc2cc(F)cc(F)c2)nc(NC2CCCC2)n1 | inactive | inactive |  |  |
| O=C(Nc1ccc(S(=O)(=O)Nc2nccs2)cc1)c1cc(-c2ccccc2)nc2ccccc12 | inactive | inactive |  |  |
| O=c1[nH]c2ccc(S(=O)(=O)N3CCN(S(=O)(=O)c4c(F)cccc4F)CC3)cc2[nH]c1=O | inactive | inactive |  |  |
| CN(Cc1cncn1C)c1ncnc2ccc(-c3ccc4c(c3)OCO4)cc12 | inactive | inactive |  |  |
| N#Cc1nc(Nc2cccc(C(F)(F)F)c2)nc(NC2CCCC2)n1 | inactive | inactive |  |  |

| Structure (SMILES) | Potency [1] | Potency [2] | activity change, negative = inhibition [1] | activity change, negative = inhibition [2] |
| --- | --- | --- | --- | --- |
| O=C(Nc1cccc(-c2nn3c(=O)cc(N4CCNCC4)nc3s2)c1)C1CCNCC1 | inactive | inactive |  |  |
| Nc1nc2c(ncn2C2OC3COP(=O)(O)OC3C2O)c(=O)[nH]1 (centres undefined) | inactive | inactive |  |  |
| O=S(=O)(c1ccc(Cl)cc1)N1CCN(S(=O)(=O)c2ccc3c(c2)OCCO3)CC1 | inactive | inactive |  |  |
| O=S(=O)(NCCNc1nc(-c2ccco2)nc2ccccc12)c1ccccc1 | inactive | inactive |  |  |
| COC1CC(O[C@H]2CC[C@@]3(C)C(=CC[C@]4(O)C3[C@H](OC(C)=O)[C@@H](OC(=O)c3ccccc3)[C@]3(C)[C@@H](C(C)=O)CC[C@@]34O)C2)OC(C)C1OC1CC(OC)C(OC2CC(OC)C(OC3OC(C)C(OC4OC(CO)C(O)C(O)C4O)C(OC)C3O)C(C)O2)C(C)O1 (some centres undefined) |  |  | 8.46% [at 11.2 µM] | 2.23% [at 11.2 µM] |
| Cc1ccc(S(=O)(=O)Nc2cccc(C(=O)Nc3nc(-c4ccccc4)cs3)c2Cl)cc1 | inactive | inactive |  |  |
| CN1[C@@H]2CC[C@H]1CC(OC(c1ccccc1)c1ccccc1)C2 (some centres undefined) | inactive | inactive |  |  |
| CCOC(=O)c1ccoc1-c1ccc2ncnc(NCCc3cnc[nH]3)c2c1 | inactive | inactive |  |  |
| NC(=O)C1CCN(c2nc(-c3ccc(OCc4ccccc4)cc3)cs2)CC1 | inactive | inactive |  |  |
| Clc1cccc(-c2nc(-c3ccc(-c4nn[nH]n4)cc3)no2)c1 | inactive | inactive |  |  |
| CCCn1c(-c2ccc(F)cc2)nc2c(N3CCN(C)CC3)nc(C)nc21 | inactive | inactive |  |  |
| CC(C)CCCCC(=O)N[C@@H](CO)C(=O)N[C@@H](CC(C)C)C(=O)[C@@]1(CO)CO1 | inactive | inactive |  |  |
| CN(CC(=O)Nc1ccc(N2CCOCC2)cc1)Cc1ccccc1O | inactive | inactive |  |  |
| Cc1cc(C)nc(NC(=S)N2CCN(c3nc4ccccc4s3)CC2)c1 | inactive | inactive |  |  |
| CCNC(=O)c1ccc(-c2ccc3ncnc(NCCc4cnc[nH]4)c3c2)o1 | inactive | inactive |  |  |
| COc1ccc(C2Nc3ccccc3C(=O)N2CCO)cc1COc1c(C)cc(NC(C)=O)cc1C (centres undefined) | inactive | inactive |  |  |
| CC(C)(C)CNc1ncnc2ccc(-c3ccc(CO)o3)cc12 | inactive | inactive |  |  |
| COc1ccc(NC(=S)N2CCN(c3cccc(C(F)(F)F)c3)CC2)nc1 | inactive | inactive |  |  |
| Cc1cccc(-n2cnc3cc(C(=O)N4CCOCC4)ccc32)c1 | inactive | inactive |  |  |
| CSc1ccccc1-c1ccc(Nc2nc(-c3ccncc3)nc3ccccc23)cc1F | inactive | inactive |  |  |
| Cc1cc(C)n2ncc(C(=O)Nc3cc(Cl)cc(Cl)c3)c2n1 | inactive | inactive |  |  |
| Cc1sc(C)c2c1C(=O)NS2(=O)=O | inactive | inactive |  |  |
| COC(=O)C(CC1(O)c2ccccc2N2C(=O)C(C)(C)N(O)C21)n1cnc2ccccc2c1=O (centres undefined) | inactive | inactive |  |  |
| Cc1cc(C)nc(NC(=S)N2CCN(c3ccc(S(C)(=O)=O)cc3F)CC2)c1 | inactive | inactive |  |  |
| N#CN1CCC(NS(=O)(=O)c2cccc(C(F)(F)F)c2)CC1 | inactive | inactive |  |  |
| O=c1c2ccccc2nc2sc(Nc3ccc(F)cc3)nn12 | inactive | inactive |  |  |

| Structure (SMILES) | Potency [1] | Potency [2] | activity change, negative = inhibition [1] | activity change, negative = inhibition [2] |
| --- | --- | --- | --- | --- |
| Cc1cc2c(s1)c1cnn(Cc3c(F)ccc(C)c3Cl)c(=O)c1n2C | inactive | inactive |  |  |
| O=C(OCC#CCSc1nnc(-c2cccc3ccccc23)o1)c1cccc2[nH]ccc12 | inactive | inactive |  |  |
| Cc1nc(N2CCOCC2)c2nc(-c3ccccc3)n(CCN3CCCCC3)c2n1 | inactive | inactive |  |  |
| CO[C@H]1C[C@@H]2CC[C@@H](C)[C@@](O)(O2)C(=O)C(=O)N2CCCC[C@H]2C(=O)O[C@H]([C@@H](C)C[C@@H]2CC[C@@H](O)[C@H](OC)C2)CC(=O)[C@H](C)/C=C(\C)[C@@H](O)[C@@H](OC)C(=O)[C@H](C)C[C@H](C)/C=C/C=C/C=C/1C | inactive | inactive |  |  |
| C[C@@H]1O[C@@H](O[C@H]2[C@H](O[C@H]3CC[C@@]4(C)C(CC[C@]5(C)C4CC=C4[C@@H]6CC(C)(C)CC[C@]6(C(=O)O)CC[C@]45C)[C@]3(C)CO)OC[C@H](O)[C@@H]2O)[C@H](O)[C@H](O[C@@H]2OC[C@@H](O)[C@H](O)[C@H]2O)[C@H]1O (some centres undefined) | inactive | inactive |  |  |
| Cc1cc(NC(=O)Nc2nnc(C3CCCCC3)s2)ccc1Br | inactive | inactive |  |  |
| C=C1C[C@]23C[C@H]1CC[C@H]2C1=C[C@H]2OC(=O)[C@@](C)([C@H]1[C@@H]3C(=O)O)[C@H]2O | inactive | inactive |  |  |
| COCCN(CCOC)c1nc(C)nc2c1nc(-c1ccccc1)n2CCCN1CCCCC1C (centres undefined) | inactive | inactive |  |  |
| C=C(NC(=O)C(=C)NC(=O)c1csc(C2=NC3c4csc(n4)C4NC(=O)c5csc(n5)C(C(C)(O)C(C)O)NC(=O)C5CSC(=N5)/C(=C/C)NC(=O)C(C(C)O)NC(=O)c5csc(n5)C3(CC2)NC(=O)C(C)NC(=O)C(=C)NC(=O)C(C)NC(=O)C(C(C)CC)NC2C=Cc3c(C(C)O)cc(nc3C2O)C(=O)OC4C)n1)C(N)=O (centres undefined) | inactive | inactive |  |  |
| Cc1csc(CNc2ncnc3ccc(-c4ccc5c(c4)OCO5)cc23)n1 | inactive | inactive |  |  |
| Cc1ccc(-c2cc(C(=O)Nc3ccc(S(N)(=O)=O)cc3)c3ccccc3n2)cc1C | inactive | inactive |  |  |
| COC(=O)c1cncc(NC(=O)c2cccs2)c1 | inactive | inactive |  |  |
| COc1cc(O)c(C(CC(=O)N2CCCC(C#N)C2)c2ccc3c(c2)OCO3)c(OC)c1 (centres undefined) | inactive | inactive |  |  |
| O=C(O)CC(=O)OC[C@H]1O[C@@H](Oc2ccc3c(c2)OC[C@H]2c4cc5c(cc4O[C@@H]32)OCO5)[C@H](O)[C@@H](O)[C@@H]1O | inactive | inactive |  |  |
| CN(C)c1cccc(-c2ncc(F)c(N3CCC(C(N)=O)CC3)n2)c1 | inactive | inactive |  |  |
| C#CCOc1ccc(C(C)=O)cc1-c1nnc2n1N=C(c1ccc(OC)c(O[C@@H]3CCOC3)c1)CS2 | inactive | inactive |  |  |
| CN1CCN(Cc2cc(COCc3ccccc3)c3cccnc3c2O)CC1 | inactive | inactive |  |  |
| O=C(Cn1cc(CNCc2ccccc2)nn1)Nc1cc(C(F)(F)F)ccc1Cl | inactive | inactive |  |  |
| Cc1ccc(NS(=O)(=O)c2cc3c(cc2NCC(C)(C)O)NC(=O)CC3)cc1C | inactive | inactive |  |  |
| Cc1cccc(-n2cnc3cc(C(=O)N4CCCC(c5ccccc5)C4)ccc32)c1 (centres undefined) | inactive | inactive |  |  |
| COC(=O)c1ccc2c(c1)S(=O)(=O)NC2=O | inactive | inactive |  |  |
| Cc1cc2c(s1)c1cnn(Cc3cc(F)cc(F)c3F)c(=O)c1n2C | inactive | inactive |  |  |
| O=C(Nc1nc(Nc2cc(F)cc(F)c2)nc(NC2CCCC2)n1)OCc1ccccc1 | inactive | inactive |  |  |
| Cc1cc(NS(=O)(=O)c2ccc(NC(=O)c3ccc(Cl)c(Cl)c3)cc2)no1 | inactive | inactive |  |  |
| COC1CC(O[C@H]2CC[C@]3(C)C4CC[C@]5(C)C(C6=CC(=O)OC6)=CCC56OC46CC[C@@H]3C2)OC(C)C1O[C@@H]1O[C@H](CO[C@@H]2O[C@H](CO)[C@@H](O)[C@H](O)[C@H]2O)[C@@H](O)[C@H](O)[C@H]1O (some centres undefined) | inactive | inactive |  |  |
